The record followed here is article PMC5540273 (PLoS ONE, 2017).

Common to all, as to conditions: concentration: 1 μM, replicates: in singlicate; n = 1
The subject of experiment [1] is LCK.
For experiment [2], the system named is LIMK1.
The test system of experiment [3] is LIMK2.
In experiment [4] the test system is T1, LKB1.
T1 construct: gene STK11

The test system of experiment [5] is T2, LOK.
T2 construct: gene STK10

For experiment [6], the system named is LRRK2.
For experiment [7], the system named is LTK.
Experiment [8] relates to LYN.
In experiment [9] the test system is T3, LZK.
T3 construct: gene MAP3K13

Experiment [10] deals with MAK.
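Further: KINOMEscan kinase panel screen.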

As to `O=C(NC1CCN(c2ccnc(Nc3ccc(F)cc3)n2)C1)c1cc2ccccc2s1` (centres unmarked) [GSK1379716], the “%Inh” value was 32% in experiment [1]; 0% in experiment [2]; 0% in experiment [3]; 19% in experiment [4]; 0% in experiment [5]; 0% in experiment [6]. For the same compound, the “%Inh” value is on record as 10% in [7], 0% in [8], 23% in experiment [9] and 38% in [10].
With `C[C@@H]1CC[C@@H](C(=O)Nc2ccccc2)CN1c1cc(-c2ccc3c(N)n[nH]c3c2)nc(N)n1` [GSK2286062], the “%Inh” value in experiment [1] is listed as 2%; in [2], 0%; in [3], 3%; in experiment [4] it was 20%; in experiment [5], 0%; in experiment [6] it was 0%. The “%Inh” value turned out to be 0% in [7], 0% in [8], 0% in experiment [9] and 22% in experiment [10].
For the compound `CCc1ccc(-c2ccc3c(c2)-c2c(cnn2C)S(=O)(=O)N3C)cc1`, the “%Inh” value in experiment [1] is given as 0%; in experiment [2] it was 0%; in [3], 0%; in experiment [4], 29%; in [5] it was 16%; in experiment [6], 1%. For the same compound, the “%Inh” value is recorded as 3% in experiment [7], 0% in experiment [8], 14% in experiment [9] and 14% in [10].
For the compound `CC(C)(C)c1ccc2nccc(Nc3cccc(O)c3)c2c1` [GW856795], the “%Inh” value worked out at 85% in [1]; 0% in experiment [2]; 1% in [3]; 29% in experiment [4]; 0% in [5]; 36% in experiment [6]. The “%Inh” value is listed as 18% in experiment [7], 22% in [8], 0% in [9] and 40% in experiment [10].
For the compound `CSc1cccc2c(-c3ccncn3)c(-c3ccc(F)cc3)nn12` [GW514786], the “%Inh” value in [1] is 20%; in experiment [2], 11%; in [3], 0%; in experiment [4] it was 0%; in experiment [5], 0%; in experiment [6], 34%. Moreover, the “%Inh” value is reported as 0% in experiment [7], 0% in experiment [8], 20% in [9] and 0% in experiment [10].
For `COc1ccc(CNC(=O)NC2CCN(c3ccnc(Nc4ccc(F)cc4)n3)CC2)cc1` [GSK1379788], the “%Inh” value in experiment [1] was 8%; in [2], 0%; in experiment [3], 0%; in experiment [4], 4%; in experiment [5] it was 0%; in experiment [6], 0%. For the same compound, the “%Inh” value in experiment [7] is recorded as 1%; in experiment [8] it was 0%; in experiment [9], 25%; in experiment [10], 24%.
For `COc1cccc(C(=O)Nc2cccc(Oc3ccc4nc(NC(=O)C5CC5)cn4n3)c2)c1`, the “%Inh” value in [1] is 99.2%; in experiment [2], 19%; in experiment [3], 23%; in experiment [4], 0%; in experiment [5], 96.2%; in experiment [6], 3%. Moreover, the “%Inh” value in experiment [7] was found to be 27%; in [8], 92.9%; in [9] it was 0%; in experiment [10], 0%.
For `Nc1ncc(-c2cccnc2)c2scc(-c3ccc4c(c3)CCN4C(=O)Cc3ccccc3)c12` [GSK683281], the “%Inh” value was 70% in [1]; 22% in experiment [2]; 36% in [3]; 10% in experiment [4]; 75% in experiment [5]; 0% in experiment [6]. The “%Inh” value worked out at 50% in [7], 45% in experiment [8], 0% in [9] and 28% in [10].
In the case of `CC(=O)N1CCN(c2ccc(Nc3nccc(-c4sc(C(C)C)nc4-c4cccc(NS(=O)(=O)c5cccc(Cl)c5)c4)n3)cn2)CC1` [GSK1660437], the “%Inh” value in [1] is 98.6%; in experiment [2] it was 98.4%; in [3], 100%; in [4] it was 0%; in experiment [5] it was 96.8%; in experiment [6], 24%. Besides, the “%Inh” value stood at 23% in [7], 74% in experiment [8], 29% in [9] and 35% in experiment [10].
For the compound `Cc1cccc(Nc2nc(N[C@H]3CCNC3)ncc2C(N)=O)c1.Cl` [GSK2197149], the “%Inh” value in [1] came to 40%; in experiment [2] it was 0%; in [3], 0%; in [4], 8%; in experiment [5], 0%; in experiment [6] it was 56%. The “%Inh” value in experiment [7] is 0%; in experiment [8] it was 26%; in [9] it was 0%; in experiment [10] it was 11%.
As for `O=C(Nc1n[nH]c2cc(-c3ccoc3)ccc12)C1CC1` [SB-738481], the “%Inh” value was found to be 0% in experiment [1]; 14% in experiment [2]; 22% in experiment [3]; 0% in [4]; 0% in experiment [5]; 0% in experiment [6]. Also, the “%Inh” value in [7] was 13%; in experiment [8], 11%; in experiment [9], 0%; in [10], 3%.
